In PubChem BioAssay (Tox21):
Results filed as inconclusive are left out. Where a call stands in place of a potency, no number is given. Active and inactive are the calls of the source. Calls come from the whole dose curve.

These compounds were tested against Progesterone receptor (Homo sapiens) (UniProt P06401) (assay: qHTS assay to identify small molecule agonists of the progesterone receptor (PR) signaling pathway (AID 1346784; note: nearly all actives have a fitted effect of over 30% in size)). Conditions: PR-UAS-bla HEK293T, beta-lactamase FRET ratio, 16 h; series mostly up to 92.4 µM.
Text: U.S. Tox21 Program National Center for Advancing Translational Sciences [NCATS] NIH Chemical Genomics Center [NCGC] U.S. Environmental Protection Agency [EPA] National Institutes of Environmental Health Sciences [NIEHS] National Toxicology Program [NTP] U.S. Food and Drug Administration [FDA] […] Endocrine disrupting chemicals (EDCs) and their interactions with steroid hormone receptors like PR causes disruption of normal endocrine function. To identify the compounds that activate PR signaling, a PR-UAS-bla GripTite cell line i.e. PR-UAS-bla HEK 293T (Invitrogen, Carlsbad, CA, USA) containing a beta-lactamase reporter gene under the control of an Upstream Activator Sequence (UAS) was used to screen Tox21 10K compound library.
Tox21 Assay Protocol Summary: PR-UAS-bla HEK 293T cells were dispensed at 3,000 cells/5 uL of assay medium containing 2% charcoal stripped FBS per well into black wall/clear-bottom 1536-well plates using a Multidrop Combi (ThermoFisher Scientific, Waltham, MA) dispenser. After the assay plates were incubated at a 37C and 5% CO2 for 6hr, 23 nL of compounds dissolved in DMSO, positive controls or DMSO only was transferred to the assay plate by a Pintool station (Kalypsys, San Diego, CA). The plates were incubated at 37C and 5% CO2 for 16hr. Then 1 uL of LiveBLAzer B/G FRET substrate was added using a BioRAPTR FRD (Flying Reagent Dispenser, Aurora Discovery, San Diego, CA). After the plates were incubated at room temperature for 2 hours, fluorescence intensity was measured by an Envision plate reader (PerkinElmer, Shelton, CT).
Potency is the fitted concentration of half-maximal effect.

Sequence of Progesterone receptor (Homo sapiens) (P06401 whole entry, looked up): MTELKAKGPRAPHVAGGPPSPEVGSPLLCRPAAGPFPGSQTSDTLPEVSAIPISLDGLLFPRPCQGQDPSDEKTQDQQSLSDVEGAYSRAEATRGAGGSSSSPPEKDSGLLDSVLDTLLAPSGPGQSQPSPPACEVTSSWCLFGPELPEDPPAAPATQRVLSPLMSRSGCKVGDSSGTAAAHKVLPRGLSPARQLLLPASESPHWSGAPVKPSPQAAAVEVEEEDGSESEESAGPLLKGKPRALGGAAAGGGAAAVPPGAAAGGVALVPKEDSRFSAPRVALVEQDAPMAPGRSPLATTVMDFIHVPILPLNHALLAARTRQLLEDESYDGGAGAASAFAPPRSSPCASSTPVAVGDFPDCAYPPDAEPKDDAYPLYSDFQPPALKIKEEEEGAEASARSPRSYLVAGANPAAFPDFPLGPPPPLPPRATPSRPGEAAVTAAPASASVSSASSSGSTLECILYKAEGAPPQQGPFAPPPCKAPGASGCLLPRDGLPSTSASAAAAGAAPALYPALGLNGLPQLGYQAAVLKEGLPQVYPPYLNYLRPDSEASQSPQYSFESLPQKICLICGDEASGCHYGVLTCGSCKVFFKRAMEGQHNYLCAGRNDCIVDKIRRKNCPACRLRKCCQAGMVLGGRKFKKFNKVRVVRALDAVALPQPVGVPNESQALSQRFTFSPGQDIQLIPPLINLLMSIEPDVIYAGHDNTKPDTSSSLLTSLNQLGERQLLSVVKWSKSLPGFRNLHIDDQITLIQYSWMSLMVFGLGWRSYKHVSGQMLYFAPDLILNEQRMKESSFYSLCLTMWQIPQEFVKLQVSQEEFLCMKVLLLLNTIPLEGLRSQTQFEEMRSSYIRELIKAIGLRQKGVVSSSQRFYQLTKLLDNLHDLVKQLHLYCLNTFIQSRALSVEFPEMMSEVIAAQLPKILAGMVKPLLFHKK

SMILES | Potency
NC(=O)c1ccc([N+](=O)[O-])cc1Cl | inactive
CC(=O)Oc1ccccc1C(=O)O | inactive
C[C@]12C[C@H](O)[C@H]3[C@@H](CCC4=CC(=O)CC[C@@]43C)[C@@H]1CC[C@@H]2C(=O)CO | 971 nM (active)
CN/C(=C\[N+](=O)[O-])NCCSCc1ccc(CN(C)C)o1 | inactive
C=CCOC(=O)CC(C)C | inactive
C[C@]12C=CC(=O)C=C1CC[C@@H]1[C@@H]2C(=O)C[C@@]2(C)[C@H]1CC[C@]2(O)C(=O)CO | inactive
NC(=O)N1c2ccccc2C=Cc2ccccc21 | inactive
N[C@@H](Cc1c[nH]c2ccc(O)cc12)C(=O)O | inactive
O=[N+]([O-])c1ccc(O)cc1 | inactive
Cc1cccc2ccccc12 | inactive
Cc1cccc(Nc2cc(Cl)nc(SCC(=O)O)n2)c1C | inactive
Cn1cnc2c1c(=O)[nH]c(=O)n2C | inactive
CCOCCO | inactive
Cc1cccc(C)c1O | inactive
NC(=O)NO | inactive
O=C1CCCCCN1 | inactive
CC(=O)CCC(C)C | inactive
NC(=O)N/N=C/c1ccc([N+](=O)[O-])o1 | inactive
CCCCNC(=O)NS(=O)(=O)c1ccc(N)cc1 | inactive
CC(=O)OC/C=C(C)/C=C/C=C(C)/C=C/C1=C(C)CCCC1(C)C | inactive

SMILES | Potency
C=C(C)OC(C)=O | inactive
COC1=CC(=O)C[C@@H](C)[C@]12Oc1c(Cl)c(OC)cc(OC)c1C2=O | inactive
CC(O)COc1ccccc1 (stereo not given) | inactive
CCCCCCCC(=O)OCC(O)CO (stereo not given) | inactive
CCCCCCCCOc1ccc(C(=O)c2ccccc2)c(O)c1 | inactive
CC1=NN(c2ccccc2)C(=O)C1 | inactive
C#C[C@]1(O)CC[C@H]2[C@@H]3CCc4cc(O)ccc4[C@H]3CC[C@@]21C | 271 nM (active)
Cc1c(N(C)C)c(=O)n(-c2ccccc2)n1C | inactive
CCN(CC)CCOC(=O)c1ccc(N)cc1 | inactive
C[C@]12CC[C@@H]3c4ccc(O)cc4CC[C@H]3[C@@H]1CCC2=O | inactive
CC(C)=CCC/C(C)=C/CO | inactive
COC(=O)c1ccc(C=O)cc1 | inactive
CCOC(=O)C(C)(C)Oc1ccc(Cl)cc1 | inactive
COc1ccccc1NC(=O)CC(C)=O | inactive
O=c1c(-c2ccc(O)cc2)coc2cc(O)cc(O)c12 | inactive
Cc1cnc(NC(=O)C2=C(O)c3ccccc3S(=O)(=O)N2C)s1 | inactive
Nc1ccc(N=Nc2ccccc2)c(N)n1 | inactive
CO[C@H]1C=CO[C@@]2(C)Oc3c(C)c(O)c4c(O)c(c(/C=N/N5CCN(C)CC5)c(O)c4c3C2=O)NC(=O)/C(C)=C\C=C[C@H](C)[C@H](O)[C@@H](C)[C@@H](O)[C@@H](C)[C@H](OC(C)=O)[C@@H]1C | inactive
CC(C)Cc1ccc(C(C)C(=O)O)cc1 (stereo not given) | inactive
COc1ccc(O)cc1 | inactive
